# Measurements as given in ChEMBL document CHEMBL2218924, “A broad activity screen in support of a chemogenomic map for kinase signalling research and drug discovery” (Biochem J, 2013).
# Key:
# [1] = molecular target: T1, Testis-specific serine/threonine-protein kinase 1 (Homo sapiens) (UniProt Q9BXA7); conditions: at 1 µM
# T1 sequence (whole entry): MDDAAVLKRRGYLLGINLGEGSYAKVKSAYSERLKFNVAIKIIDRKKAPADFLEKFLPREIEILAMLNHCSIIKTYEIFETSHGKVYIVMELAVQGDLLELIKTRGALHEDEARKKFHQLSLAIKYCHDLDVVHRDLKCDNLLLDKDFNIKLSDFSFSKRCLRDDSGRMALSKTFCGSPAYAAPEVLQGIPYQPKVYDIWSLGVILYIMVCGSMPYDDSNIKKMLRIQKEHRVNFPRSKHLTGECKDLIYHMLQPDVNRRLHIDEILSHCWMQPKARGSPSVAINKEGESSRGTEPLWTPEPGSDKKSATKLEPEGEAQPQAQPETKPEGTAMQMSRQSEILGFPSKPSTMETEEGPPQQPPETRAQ
# [2] = molecular target: T1, Testis-specific serine/threonine-protein kinase 1 (Homo sapiens); conditions: at 10 µM
# [3] = molecular target: T2, Tyrosine-protein kinase Tec (Homo sapiens) (UniProt P42680); conditions: at 1 µM
# T2 sequence (whole entry): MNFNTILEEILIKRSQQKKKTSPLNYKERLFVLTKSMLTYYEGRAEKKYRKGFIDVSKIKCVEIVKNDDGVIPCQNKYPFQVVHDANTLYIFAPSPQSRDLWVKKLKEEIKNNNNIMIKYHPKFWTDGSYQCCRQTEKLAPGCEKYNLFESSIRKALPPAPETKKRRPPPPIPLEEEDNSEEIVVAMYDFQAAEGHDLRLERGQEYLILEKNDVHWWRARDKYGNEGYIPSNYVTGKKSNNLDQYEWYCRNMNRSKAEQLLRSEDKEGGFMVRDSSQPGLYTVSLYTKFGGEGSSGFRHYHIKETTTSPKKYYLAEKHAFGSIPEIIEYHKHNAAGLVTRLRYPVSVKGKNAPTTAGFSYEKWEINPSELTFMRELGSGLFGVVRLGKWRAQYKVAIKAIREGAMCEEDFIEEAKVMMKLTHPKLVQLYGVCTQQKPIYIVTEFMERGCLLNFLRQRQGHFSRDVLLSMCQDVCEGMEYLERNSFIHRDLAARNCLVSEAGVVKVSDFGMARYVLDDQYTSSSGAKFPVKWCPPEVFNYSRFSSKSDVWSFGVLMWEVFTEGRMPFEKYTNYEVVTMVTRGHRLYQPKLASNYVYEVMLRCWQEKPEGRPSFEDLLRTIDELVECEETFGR
# [4] = molecular target: T2, Tyrosine-protein kinase Tec (Homo sapiens); conditions: at 10 µM
# [5] = molecular target: Angiopoietin-1 receptor (Homo sapiens) (UniProt Q02763); conditions: at 10 µM
# [6] = molecular target: High affinity nerve growth factor receptor (Homo sapiens) (UniProt P04629); conditions: at 1 µM
# [7] = molecular target: High affinity nerve growth factor receptor (Homo sapiens) (UniProt P04629); conditions: at 10 µM
# [8] = molecular target: BDNF/NT-3 growth factors receptor (Homo sapiens) (UniProt Q16620); conditions: at 1 µM
# [9] = molecular target: T3, Testis-specific serine/threonine-protein kinase 2 (Homo sapiens) (UniProt Q96PF2); conditions: at 10 µM
# T3 sequence (whole entry): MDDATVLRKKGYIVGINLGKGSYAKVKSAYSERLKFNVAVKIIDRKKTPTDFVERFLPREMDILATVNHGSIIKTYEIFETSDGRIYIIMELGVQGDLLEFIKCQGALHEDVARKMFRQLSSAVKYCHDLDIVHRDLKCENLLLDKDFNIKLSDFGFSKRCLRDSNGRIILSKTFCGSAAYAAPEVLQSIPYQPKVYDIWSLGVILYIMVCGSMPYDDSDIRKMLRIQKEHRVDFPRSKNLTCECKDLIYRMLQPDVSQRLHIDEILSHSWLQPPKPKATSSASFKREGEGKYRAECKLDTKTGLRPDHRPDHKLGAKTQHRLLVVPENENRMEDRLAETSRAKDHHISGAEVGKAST
# [10] = molecular target: Angiopoietin-1 receptor (Homo sapiens) (UniProt Q02763); conditions: at 1 µM
# Chain of BDNF/NT-3 growth factors receptor (Homo sapiens) (Q16620 32-822 limits assumed): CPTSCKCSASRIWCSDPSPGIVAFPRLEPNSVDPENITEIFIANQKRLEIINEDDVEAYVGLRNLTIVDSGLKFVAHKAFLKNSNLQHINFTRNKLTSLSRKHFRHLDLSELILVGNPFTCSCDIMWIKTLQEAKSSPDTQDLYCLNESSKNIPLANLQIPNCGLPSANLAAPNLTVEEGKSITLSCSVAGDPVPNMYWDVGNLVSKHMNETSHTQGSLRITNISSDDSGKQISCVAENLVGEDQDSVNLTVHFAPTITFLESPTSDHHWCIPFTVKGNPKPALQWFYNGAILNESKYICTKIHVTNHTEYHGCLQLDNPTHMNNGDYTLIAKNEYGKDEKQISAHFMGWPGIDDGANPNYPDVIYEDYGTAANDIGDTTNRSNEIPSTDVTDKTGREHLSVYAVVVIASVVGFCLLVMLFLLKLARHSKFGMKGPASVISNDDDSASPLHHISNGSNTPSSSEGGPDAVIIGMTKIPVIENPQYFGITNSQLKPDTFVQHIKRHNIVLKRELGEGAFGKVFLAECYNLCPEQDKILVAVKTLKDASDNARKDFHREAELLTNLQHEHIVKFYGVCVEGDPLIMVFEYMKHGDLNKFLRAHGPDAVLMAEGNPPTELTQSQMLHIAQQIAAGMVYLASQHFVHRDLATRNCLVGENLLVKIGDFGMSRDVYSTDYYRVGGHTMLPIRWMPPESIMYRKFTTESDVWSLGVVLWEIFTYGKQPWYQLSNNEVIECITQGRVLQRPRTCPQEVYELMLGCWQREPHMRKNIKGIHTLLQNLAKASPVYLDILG
# Chain of High affinity nerve growth factor receptor (Homo sapiens) (P04629 33-796 limits assumed): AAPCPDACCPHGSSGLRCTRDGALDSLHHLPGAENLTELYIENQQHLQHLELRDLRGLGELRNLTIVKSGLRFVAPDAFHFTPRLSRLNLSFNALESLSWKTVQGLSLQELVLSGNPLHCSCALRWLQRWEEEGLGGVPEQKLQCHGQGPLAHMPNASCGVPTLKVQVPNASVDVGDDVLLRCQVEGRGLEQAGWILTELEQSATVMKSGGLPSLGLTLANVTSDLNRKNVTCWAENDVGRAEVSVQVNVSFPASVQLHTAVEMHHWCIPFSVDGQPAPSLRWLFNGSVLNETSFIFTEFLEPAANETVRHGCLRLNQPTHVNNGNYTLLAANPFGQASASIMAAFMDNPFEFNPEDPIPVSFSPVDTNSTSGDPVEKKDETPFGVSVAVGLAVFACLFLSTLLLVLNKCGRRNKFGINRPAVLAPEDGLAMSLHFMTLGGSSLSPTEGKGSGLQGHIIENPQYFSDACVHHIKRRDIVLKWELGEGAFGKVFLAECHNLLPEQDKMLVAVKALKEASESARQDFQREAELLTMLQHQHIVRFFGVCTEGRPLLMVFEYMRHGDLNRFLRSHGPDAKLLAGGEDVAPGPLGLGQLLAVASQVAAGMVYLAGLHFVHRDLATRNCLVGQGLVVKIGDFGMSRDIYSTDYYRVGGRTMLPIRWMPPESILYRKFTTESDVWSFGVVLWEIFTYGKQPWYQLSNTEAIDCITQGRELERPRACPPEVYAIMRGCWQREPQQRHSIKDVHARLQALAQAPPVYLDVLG
# Chain of Angiopoietin-1 receptor (Homo sapiens) (Q02763 whole entry): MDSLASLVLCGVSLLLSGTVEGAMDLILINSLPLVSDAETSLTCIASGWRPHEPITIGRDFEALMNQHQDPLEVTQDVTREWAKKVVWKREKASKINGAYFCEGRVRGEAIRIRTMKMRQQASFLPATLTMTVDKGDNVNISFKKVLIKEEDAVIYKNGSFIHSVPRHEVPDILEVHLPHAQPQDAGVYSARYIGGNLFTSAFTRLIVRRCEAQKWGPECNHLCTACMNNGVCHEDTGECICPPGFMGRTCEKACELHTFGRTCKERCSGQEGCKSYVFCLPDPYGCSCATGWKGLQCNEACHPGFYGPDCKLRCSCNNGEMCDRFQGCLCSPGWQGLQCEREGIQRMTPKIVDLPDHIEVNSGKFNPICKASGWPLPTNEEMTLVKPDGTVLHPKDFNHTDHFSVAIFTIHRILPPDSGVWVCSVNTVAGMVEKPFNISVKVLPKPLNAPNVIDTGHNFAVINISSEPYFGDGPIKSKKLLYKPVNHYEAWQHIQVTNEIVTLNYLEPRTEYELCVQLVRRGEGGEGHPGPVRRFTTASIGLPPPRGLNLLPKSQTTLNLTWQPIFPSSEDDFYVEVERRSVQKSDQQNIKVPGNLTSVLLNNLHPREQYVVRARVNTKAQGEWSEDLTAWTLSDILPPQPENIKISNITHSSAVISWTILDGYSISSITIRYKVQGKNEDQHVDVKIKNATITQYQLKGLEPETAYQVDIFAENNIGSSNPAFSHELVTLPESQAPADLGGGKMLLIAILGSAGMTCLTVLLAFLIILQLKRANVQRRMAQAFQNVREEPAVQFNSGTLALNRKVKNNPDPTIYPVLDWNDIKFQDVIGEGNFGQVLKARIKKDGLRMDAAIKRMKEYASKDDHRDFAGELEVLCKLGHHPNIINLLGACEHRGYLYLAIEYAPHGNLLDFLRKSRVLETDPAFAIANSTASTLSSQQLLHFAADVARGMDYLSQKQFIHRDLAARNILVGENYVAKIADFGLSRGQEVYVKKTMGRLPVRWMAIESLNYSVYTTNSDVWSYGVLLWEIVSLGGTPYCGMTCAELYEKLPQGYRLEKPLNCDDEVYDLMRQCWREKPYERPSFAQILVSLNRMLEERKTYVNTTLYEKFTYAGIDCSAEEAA
SMILES,residual activity [1],residual activity [2],residual activity [3],residual activity [4],residual activity [5],residual activity [6],residual activity [7],residual activity [8],residual activity [9],residual activity [10]
COc1cc2c(cc1OC)-c1n[nH]c(Nc3cccc(F)c3)c1C2,77%,68%,63%,18%,74%,69%,6%,56%,,
O=C1C(Cl)=C(N2C(=O)CCC2=O)C(=O)c2ccccc21,101%,79%,90%,79%,71%,89%,68%,85%,80%,
O=S(=O)(NCCNC/C=C/c1ccc(Br)cc1)c1cccc2cnccc12,100%,67%,,,69%,,78%,,,
O=c1cc(N2CCOCC2)oc2c1ccc1ccccc12,101%,82%,93%,96%,97%,106%,,,78%,81%
O=C1Nc2ccc(Cl)cc2/C1=C/c1cc(Cl)c(O)c(Cl)c1,95%,78%,89%,70%,51%,-1%,2%,38%,57%,75%
CC(C)(C)n1nc(Cc2cccc3ccccc23)c2c(N)ncnc21,96%,90%,53%,10%,28%,80%,17%,45%,,71%
O=C1Cc2c([nH]c3ccc(Br)cc23)-c2ccccc2N1,87%,49%,92%,55%,,,,,76%,
Cn1sc(=O)n(Cc2ccccc2)c1=O,63%,80%,97%,75%,,81%,68%,,84%,
CN(C)S(=O)(=O)c1ccc2c(c1)/C(=C/c1cc3c([nH]1)CCCC3)C(=O)N2,91%,73%,86%,80%,51%,-2%,-1%,4%,,45%
CCCC(=O)Oc1ccc2[nH]c(C(=O)c3cc4ccccc4[nH]3)cc2c1,93%,82%,85%,94%,49%,87%,87%,,96%,78%
NCCNc1ncc(C(N)=O)c(Nc2cccc(C(F)(F)F)c2)n1,56%,10%,,,49%,,,47%,,100%
COc1cc2nccc(Oc3ccc(NC(=S)NC(=O)c4ccccc4C)cc3)c2cc1OC,93%,76%,79%,36%,13%,44%,-1%,54%,81%,33%
O=C(CCCc1ccc(-c2ccccc2F)cc1)Nc1ccc(O)cc1,103%,99%,93%,79%,96%,102%,54%,93%,,83%
CCCCc1c(-c2ccc(O)cc2)[nH]c2nccnc12,58%,59%,,,,61%,12%,67%,85%,
CC(C)N(CCC(=O)c1ccc2ccccc2c1)Cc1ccccc1,81%,78%,,73%,,,,,,
Nc1ncnc2c1cnn2-c1ccccc1,92%,87%,99%,90%,102%,91%,83%,,,73%
CCCCc1c(-c2ccc(OC)cc2)[nH]c2nccnc12,63%,81%,51%,11%,82%,61%,57%,70%,,105%
COc1ccc(Cl)cc1NC(=O)Nc1cc(C)nc2ccccc12,95%,87%,93%,55%,,100%,60%,,88%,
O=C(NC(NC(=S)Nc1ccc(F)c([N+](=O)[O-])c1)C(Cl)(Cl)Cl)C(c1ccccc1)c1ccccc1 (stereo not drawn),87%,103%,102%,62%,82%,87%,52%,91%,101%,
O=C1NC(=O)C(c2cn(CCCO)c3ncccc23)=C1c1cnccn1,97%,84%,91%,73%,94%,80%,64%,87%,59%,95%
CCN(CC)CCNC(=O)c1c(C)[nH]c(/C=C2\C(=O)Nc3ccc(Cl)cc32)c1C,8%,0%,78%,29%,19%,-1%,0%,40%,26%,56%
CC(C)[C@H](CO)Nc1nc(Nc2cc(N)cc(Cl)c2)c2ncn(C(C)C)c2n1,86%,66%,61%,13%,52%,5%,0%,,90%,100%
